This is one part of a sample in which hits are shown more often than they occur.
HT1080-NT tox = qHTS for induction of synthetic lethality in tumor cells producing 2HG: qHTS for the HT-1080-NT fibrosarcoma cell line. HT-1080-NT fibrosarcoma viability, CellTiter-Glo ATP luminescence, 48 h. Potency, µM (highest dose often 46.1 µM), without a hit: at the highest dose activity, negative = less viability, actives largely listed as cytotoxic. 1.6% of 360,000 active;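 also: NT is the 2HG producing partner of a matched IDH1 knockdown line; potency is read from the fitted curve at half-maximal effect; 0% = DMSO-treated cells and -100% = media-only wells without cells; nearly all actives have a fitted effect of over 55% in size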
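Fibrosarcoma NT cells, 750 per well in 5% FBS RPMI, were exposed to compound for 48 hours. Viability: CellTiter-Glo luminescence.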
HT1080 IDH1KD tx = qHTS for induction of synthetic lethality in tumor cells producing 2HG: qHTS for the HT-1080-IDH1KD cell line. HT-1080 IDH1 knockdown viability, ATP luminescence, 48 h. Potency, µM (series often up to 46.1 µM), for inactives: at the highest dose activity, negative = toxicity, usual class: cytotoxic. 2% of 360,000 active. AID 686971, 2013;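 also: potency is read from the fitted curve at half-maximal effect; 0% = DMSO wells and -100% = cell-free medium wells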
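% activity derives from luminescence (CellTiter-Glo), normalised to DMSO and no-cell wells. HT-1080-IDH1KD cells, 750/well, had 48 h compound exposure at 37 °C.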
TDP1 cell noCPT = qHTS for Inhibitors of human tyrosyl-DNA phosphodiesterase 1 (TDP1): qHTS in cells in absence of CPT | DT40 Tdp1-/- hTDP1 cells, no CPT, ATP luminescence, 48 h | Potency, µM (doses to about 46.2 µM), inactives show top-dose activity change, negative = growth inhibition, actives largely listed as inhibitors | 15% of 420,000 active; also: potency is read from the fitted curve at half-maximal effect; nearly all actives have a fitted effect of over 55% in size
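Chicken DT40 Tdp1-/- cells complemented with human TDP1, screened without camptothecin (DMSO vehicle only), 400 cells/well. Compounds pin-transferred, cells incubated at 37 °C for at least 48 hr. Growth read as ATP-dependent luminescence (CellTiter-Glo, 30 min at RT).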
IL1B secr inh = qHTS for Inhibitors of Inflammasome Signaling: IL-1-beta AlphaLISA Primary Screen. THP-1 LPS/ATP IL-1B secretion, AlphaLISA, 16 h; stronger effect = lower value. activity change, % at 57.5 µM. 4.7% of 360,000 active; in the data active = activity change below about -50%; inconclusive = mostly about -30% to -49%
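THP-1 cells pretreated 1 hr with compounds (up to 57.5 uM final), then stimulated with LPS (250 ng/mL final) plus ATP (1.25 mM final); secreted IL-1B measured by AlphaLISA after 16 hr, decreased signal indicating inhibition.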
TDP1 cell CPT = qHTS for Inhibitors of human tyrosyl-DNA phosphodiesterase 1 (TDP1): qHTS in cells in presence of CPT; Potency, µM (top dose mostly 46.2 µM), without a hit: top-dose activity change, negative = growth inhibition, usual class: inhibitors; 12% of 420,000 active; chicken DT40 Tdp1-/-;hTDP1 cells + 20 nM CPT, ATP luminescence, 48 h; also: potency is read from the fitted curve at half-maximal effect; nearly all actives have a fitted effect of over 55% in size
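Chicken DT40 Tdp1-/- cells complemented with human TDP1, 400 cells/well, exposed to compounds plus 20 nM camptothecin for at least 48 h at 37 C; viability read as ATP content by CellTiter-Glo luminescence.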
ALOX12 inh = Primary qHTS assay for inhibitors of human arachidonate 12S-lipoxygenase (ALOX12): Round 2; Polyunsaturated fatty acid lipoxygenase ALOX12 (Homo sapiens), P18054; purified 12hLO, xylenol orange hydroperoxide absorbance; Potency, µM (series often up to 108 µM), without a hit: at the highest dose activity change, negative = inhibition, hits mostly inhibitors; 1.1% of 580,000 active; AID 1671190, 2021; also: potency is read from the fitted curve at half-maximal effect
Target sequence (P18054 whole entry, looked up): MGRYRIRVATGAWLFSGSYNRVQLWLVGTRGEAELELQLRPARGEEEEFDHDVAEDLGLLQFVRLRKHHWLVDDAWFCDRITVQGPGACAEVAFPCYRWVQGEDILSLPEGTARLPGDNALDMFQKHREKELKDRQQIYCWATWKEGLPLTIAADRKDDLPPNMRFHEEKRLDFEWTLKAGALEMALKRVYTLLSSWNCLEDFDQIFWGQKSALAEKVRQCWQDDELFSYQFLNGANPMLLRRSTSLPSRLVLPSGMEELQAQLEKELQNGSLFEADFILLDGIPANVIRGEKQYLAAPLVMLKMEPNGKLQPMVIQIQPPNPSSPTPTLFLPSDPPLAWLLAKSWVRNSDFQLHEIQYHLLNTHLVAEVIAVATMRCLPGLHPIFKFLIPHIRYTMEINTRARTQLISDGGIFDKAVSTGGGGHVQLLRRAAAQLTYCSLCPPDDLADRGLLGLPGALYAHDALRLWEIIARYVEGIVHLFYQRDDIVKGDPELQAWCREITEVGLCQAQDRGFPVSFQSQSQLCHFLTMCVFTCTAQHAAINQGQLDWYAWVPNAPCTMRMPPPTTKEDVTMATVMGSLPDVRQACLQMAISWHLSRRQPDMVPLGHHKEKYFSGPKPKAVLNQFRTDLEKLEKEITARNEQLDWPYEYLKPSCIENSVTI
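Hydroperoxide product was detected by ferrous iron/xylenol orange as the 573 to 405 nm absorbance ratio. Arachidonic acid at 40 uM (final) was turned over for 30 min at room temperature by 150 nM human 12hLO, pH 7.0 Hepes buffer, after 15 min compound preincubation.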
An asterisk follows results filed as active; ? = inconclusive; . = no result given; ! = a repeat was not active; [ ] = another dose, or the depositor's remark. Unless noted, calls follow the shape of the dose curve; as a rule, active = well fitted curve in the direction sought with a large enough effect; inconclusive = small, poorly fitted or top-dose-only effect, or another doubt; inactive = no such curve, though single readings can be large; an effect the other way counts as inactive or inconclusive. Unless noted, % is scaled to controls: 0 for no effect and ±100 for the full control effect.

SMILES	HT1080-NT tox	HT1080 IDH1KD tx	TDP1 cell noCPT	IL1B secr inh	TDP1 cell CPT	ALOX12 inh
COc1ccc(Cc2c(-c3cccc(Cl)c3)nc3ccc(C)cn23)c(C)c1	?	?	21µM*	-16	16µM*	10µM*
Cc1ccc(S(=O)(=O)N2CCN(Cn3ncc4ccccc4c3=O)CC2)c(C)c1	.	.	.	.	.	26%
O=C1Nc2ccccc2C12CCN(Cc1cncs1)C2 (stereo not given)	.	.	.	.	.	2%[12.5 µM]
COc1ccc(CCN2C(=O)CN(C3CCCCCC3)C(=O)C2c2ccc(Cl)cc2)cc1OC (stereo not given)	.	.	18µM*	.	?	-20%
Cc1cc(C)cc(NC(=O)C2CC(=O)N(c3n[nH]c4cccc(F)c34)C2)c1 (stereo not given)	.	.	.	.	.	-12%
CS(=O)(=O)N(CC(=O)Nc1ccc(CC#N)cc1)c1ccc(C23CC4CC(CC(C4)C2)C3)cc1	?	10µM*	16µM*	?	?	14%
CCCCN(C)CCNC(=O)CCn1nc(-c2ccc(C)cc2)ccc1=O	0%	0%	-9%	-13	21µM*	9%
O=C(O)COc1c(-c2ccco2)oc2ccccc2c1=O	-1%	1%	-10%	18	5%	-15%
Cc1onc(-c2ccccc2)c1C(=O)NNC(=O)c1ccccc1Br	10%	10%	2%	-14	-6%	5%
Cc1noc(C)c1Cc1ccc(C(=O)N2CC(N(C)Cc3cccnc3)C2)o1	.	.	.	.	.	36%
COc1cc2[nH]c(=O)n(CCCCCC(=O)N3CC=C(c4ccccc4)CC3)c(=O)c2cc1OC	-7%	-1%	16µM*	-73*	26µM*	0%
Cc1cc(F)ccc1S(=O)(=O)Nc1ccccc1C(=O)Nc1ccccc1-c1nc2ccccc2[nH]1	?	?	7.3µM*	-79*	5.8µM*	.
CCN(CC)c1ccc(NC(=O)CN2CCN(c3ccccc3F)CC2)cc1	-6%	-2%	?	-9	?	0%
CC[C@H]1CN(S(=O)(=O)c2ccc(OC)cc2)CC[C@H]1CC(=O)N(CC)C(=O)NCCCN(C)C	.	.	.	.	.	37%
CC(O)c1cc2n(n1)CCN(S(=O)(=O)c1ccc3c(c1)NC(=O)CO3)C2 (stereo not given)	.	.	.	.	.	51%
CSC(SC)=C(C(C)=O)C(=O)c1ccc(C)cc1	-1%	-1%	?	-50*	-2%	-16%
COc1ccc(N2CCN(C(=O)c3ccc4c(c3)[nH]c(=S)n3c5ccccc5nc43)CC2)cc1	.	.	.	.	.	10%
COc1ccc(C(=O)NC2CCN(c3cc(-c4cccs4)[nH]n3)C2)cc1OC (stereo not given)	.	.	.	.	.	40%
COCC1CCN(C(=O)c2cc(COc3ccc4c(c3)CCCC4)on2)C1 (stereo not given)	-5%	-2%	-26%	-62*	?	-5%
COc1cccc(S(=O)(=O)N(C)C[C@H]2Oc3cc(Br)ccc3S(=O)(=O)N([C@@H](C)CO)C[C@H]2C)c1	-9%	-9%	15µM*	-23	21µM*	2%
COC(=O)c1cc(NC(=O)c2c(-c3c(Cl)cccc3Cl)noc2C)ccc1N1CCOCC1	5%	-1%	-23%	3	-24%	5%
COCc1ccc(CN2CCOc3c(cc(-c4cc(C)c5cccc(OC)c5n4)cc3OC)C2)o1	.	.	21µM*	.	-5%[9.04 µM]	12%
c1ccc(Nc2nc(Nc3ccccc3)nc(-n3cccn3)n2)cc1	.	.	5µM*	.	7.1µM*	.
[2H]c1c([2H])c([2H])c(C(=O)c2sc(N3CCCCCC3)nc2-c2ccccc2)c([2H])c1[2H]	-25%	-25%	16µM*	-14	?	0%
C=CCN(Cc1cccs1)C(=O)CSCc1ccc(C#N)cc1	.	.	.	.	.	-4%
SMILES	HT1080-NT tox	HT1080 IDH1KD tx	TDP1 cell noCPT	IL1B secr inh	TDP1 cell CPT	ALOX12 inh
CCN(C(=O)CCc1nc(-c2ccc(OC)cc2)no1)c1cc(OC)ccc1OC	-12%	-10%	?	-10	?	0%
COc1cccc(/C=C/c2nc(C#N)c(NC3CCCCC3)o2)c1	.	.	4.1µM*	.	?	8%
Cc1cc(NC(=S)Nc2ccc(C)c(Cl)c2)n[nH]1	-7%	-13%	?	40	?	14µM*
O=C(Nc1ccc(N2CCOCC2)c(Cl)c1)c1ccccc1F	8%	5%	-21%	.	2%	-14%
CCOC(=O)c1c(NC(=O)c2ccn(CC)n2)sc2c1CCCC2	?	?	23µM*	-20	?	-3%
CCc1ccc(-c2cc(C)no2)cc1S(=O)(=O)N1CCN(c2ccc(OC)cc2)CC1	?	?	?	-2	21µM*	-7%
CCOC(=O)C(=CNc1cc(C)ccn1)C(=O)OCC	0%	2%	?	19	-4%	1%
COc1cccc(CN2CCCC3(CCN(C(=O)c4ccccn4)C3)C2=O)c1OC (stereo not given)	.	.	.	.	.	13%
CC(=O)c1ccc(OCC(=O)c2cc(C)n(-c3ccc4c(c3)OCO4)c2C)cc1	2%	?	10µM*	-3	23µM*	0%
O=C1COc2ccccc2C(c2nc3ccccc3[nH]2)N1Cc1ccccc1 (stereo not given)	0%	2%	16µM*	12	?	-10%
COc1ccc(OC)c(CNS(=O)(=O)c2cc(-c3cc(C)no3)ccc2OC)c1	2%	-1%	-14%	7	-12%	3%
CCN(CCCc1ccccc1)CCCc1ccccc1	?	?	23µM*!	-18	10µM*!	?

Bioassay records: PubChem BioAssay, National Center for Advancing Translational Sciences (NCATS)
